Data: PubChem BioAssay (EPA / NIEHS)
Results filed as inconclusive are left out. Activity calls are given as the source filed them. Rule for the calls, unless noted: active = hit-call score of the fitted dose curve at least 0.9, where 1 is the maximum; inactive = score below 0.9.

Key:
[1] = ACEA_ER_80hr: ACEA Biosciences xCELLigence Real-Time Cell Analysis on Estrogen Receptor Agonism for Proliferation (AID 2282667; active = hit-call score of the fitted dose curve at least 0.9, where 1 is the maximum); details: T47D proliferation, impedance (xCELLigence), 80 h
How it was run: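 Impedance readout (RT-CES) of T47D proliferation at 80 h post-dose; gain of signal vs DMSO baseline. Compounds: 8 conc, 1:4 serial, top 100 uM final, ≤0.5% DMSO; biological duplicate.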

[2] = ATG_CRE_CIS: Attagene CIS-FACTORIAL HepG2 Assay for human cAMP Responsive Element (CRE) binding protein 3 (AID 2282926); details: HepG2 CRE cis-reporter, Attagene multiplexed mRNA; actives raise or lower the signal
How it was run: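 Readout: fluorescently labelled reporter transcripts resolved by capillary electrophoresis after RT-PCR, taken 24 h post-dosing in transfected HepG2. Endogenous transcription factor activity drives each cis-element reporter; gain or loss of signal fitted relative to DMSO control.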

[3] = target: CCAAT/enhancer-binding protein beta (Homo sapiens) (UniProt P17676); assay: ATG_C_EBP_CIS: Attagene CIS-FACTORIAL HepG2 Assay for human CCAAT/Enhancer Binding Protein (C/EBP) beta (AID 2282927); details: HepG2 Attagene cis-factorial transcription factor reporter; actives raise or lower the signal
Chain of CCAAT/enhancer-binding protein beta (Homo sapiens) (P17676 whole entry, looked up): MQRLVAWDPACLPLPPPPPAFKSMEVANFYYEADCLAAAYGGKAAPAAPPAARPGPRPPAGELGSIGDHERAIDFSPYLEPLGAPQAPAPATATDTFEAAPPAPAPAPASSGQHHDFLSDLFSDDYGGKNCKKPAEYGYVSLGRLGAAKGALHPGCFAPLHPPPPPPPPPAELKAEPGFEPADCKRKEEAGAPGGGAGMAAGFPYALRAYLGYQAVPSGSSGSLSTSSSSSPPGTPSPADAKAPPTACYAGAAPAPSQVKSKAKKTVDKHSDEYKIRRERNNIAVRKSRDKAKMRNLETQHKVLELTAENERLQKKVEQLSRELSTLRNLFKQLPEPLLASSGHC
How it was run: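 Endogenous transcription factor activity in human liver HepG2 cells is inferred from induction of a CEBPB-linked reporter mRNA. Exposure lasts 24 h; activity is fitted in both directions relative to DMSO.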

[4] = ATG_CMV_CIS: Attagene CIS-FACTORIAL HepG2 Assay for human CMV (Internal Marker) (AID 2282928); details: HepG2 CMV promoter reporter, transcription factor profiling; actives raise or lower the signal;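 note: endpoint acts as a background internal control marker rather than a target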
How it was run: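 Fluorescence intensity of RT-PCR-derived reporter fragments, resolved by capillary electrophoresis, gives the signal. HepG2 liver cells bearing transfected cis-element reporters were treated 24 h; activity in either direction was fit relative to DMSO-treated controls.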

[5] = ATG_DR4_LXR_CIS: Attagene CIS-FACTORIAL HepG2 Assay for human Liver X Receptor (LXR), DR4 submotif (AID 2282929); details: HepG2 Attagene DR4 cis-reporter, mRNA transcription; actives raise or lower the signal
How it was run: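 Measures endogenous transcription factor activity via a DR4-driven reporter transcript in human HepG2 cells. Compounds incubated 24 h; mRNA quantified by RT-PCR and capillary electrophoresis, analysed as gain or loss of signal versus DMSO.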

[6] = target: Aryl hydrocarbon receptor (Homo sapiens) (UniProt P35869); assay: ATG_Ahr_CIS: Attagene CIS-FACTORIAL HepG2 Assay for human Aryl Hydrocarbon Receptor (Ahr) (AID 2282930); details: HepG2 AhR cis-factorial reporter transcription; actives raise or lower the signal
Chain of Aryl hydrocarbon receptor (Homo sapiens) (P35869 whole entry, looked up): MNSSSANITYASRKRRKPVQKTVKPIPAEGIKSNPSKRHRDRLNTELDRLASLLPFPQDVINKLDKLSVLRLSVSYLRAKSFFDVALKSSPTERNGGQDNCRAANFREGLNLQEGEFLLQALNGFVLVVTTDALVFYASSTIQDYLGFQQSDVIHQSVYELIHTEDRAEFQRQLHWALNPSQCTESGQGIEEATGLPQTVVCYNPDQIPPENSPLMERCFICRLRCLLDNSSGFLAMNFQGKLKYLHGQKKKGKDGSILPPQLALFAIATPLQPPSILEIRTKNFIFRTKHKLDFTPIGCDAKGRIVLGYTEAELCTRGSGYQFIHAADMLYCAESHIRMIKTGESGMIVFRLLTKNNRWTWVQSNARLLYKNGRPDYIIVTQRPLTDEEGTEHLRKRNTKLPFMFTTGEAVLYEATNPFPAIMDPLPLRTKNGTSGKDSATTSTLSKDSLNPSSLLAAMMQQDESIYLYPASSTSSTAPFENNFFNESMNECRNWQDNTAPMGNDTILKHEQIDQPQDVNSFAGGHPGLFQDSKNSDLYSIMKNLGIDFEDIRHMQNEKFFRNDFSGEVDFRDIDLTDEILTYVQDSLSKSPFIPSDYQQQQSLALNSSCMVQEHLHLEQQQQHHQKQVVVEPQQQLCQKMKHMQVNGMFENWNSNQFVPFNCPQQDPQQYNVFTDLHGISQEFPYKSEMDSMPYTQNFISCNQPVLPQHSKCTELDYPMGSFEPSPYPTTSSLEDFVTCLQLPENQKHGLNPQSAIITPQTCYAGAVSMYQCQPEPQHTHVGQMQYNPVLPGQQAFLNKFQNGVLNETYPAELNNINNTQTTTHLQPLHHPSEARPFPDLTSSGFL
How it was run: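 Transient MRTU transfection of HepG2 → 24 h compound exposure → total RNA, oligo(dT) RT → PCR, 6-FAM extension, HpaI cut → CE fluorescence. DMSO = baseline; bidirectional curve fit.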

[7] = ATG_AP_2_CIS: Attagene CIS-FACTORIAL HepG2 Assay for human Activator Protein 2 (AP-2) (AID 2282932); details: HepG2 AP-2 cis-reporter, Attagene transcription factor profiling; actives raise or lower the signal
How it was run: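 Transiently transfected HepG2 cells are exposed to chemical for 24 h. Reporter transcripts are then measured as fluorescence following RT-PCR and capillary separation, and gain- or loss-of-signal is fitted relative to DMSO.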

[8] = ATG_BRE_CIS: Attagene CIS-FACTORIAL HepG2 Assay for human Bone Morphogenetic Protein (BMP) Response Element (BRE) (AID 2282933); details: HepG2 BMP response element reporter, Attagene transcription factor profiling; actives raise or lower the signal
How it was run: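 Endogenous transcription factor activity at a BMP response element was monitored in transfected HepG2 cells 24 h after dosing. Fluorescent RT-PCR products were resolved by capillary electrophoresis, and activity was fitted in both directions versus DMSO.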

[9] = target: Retinoic acid receptor alpha (Homo sapiens) (UniProt P10276); assay: ATG_DR5_RAR_CIS: Attagene CIS-FACTORIAL HepG2 Assay for human Retinoic Acid Receptor Alpha (RARE), DR5 submotif (AID 2282934); details: HepG2 Attagene cis-factorial RARE DR5 reporter, mRNA; actives raise or lower the signal
Chain of Retinoic acid receptor alpha (Homo sapiens) (P10276 whole entry, looked up): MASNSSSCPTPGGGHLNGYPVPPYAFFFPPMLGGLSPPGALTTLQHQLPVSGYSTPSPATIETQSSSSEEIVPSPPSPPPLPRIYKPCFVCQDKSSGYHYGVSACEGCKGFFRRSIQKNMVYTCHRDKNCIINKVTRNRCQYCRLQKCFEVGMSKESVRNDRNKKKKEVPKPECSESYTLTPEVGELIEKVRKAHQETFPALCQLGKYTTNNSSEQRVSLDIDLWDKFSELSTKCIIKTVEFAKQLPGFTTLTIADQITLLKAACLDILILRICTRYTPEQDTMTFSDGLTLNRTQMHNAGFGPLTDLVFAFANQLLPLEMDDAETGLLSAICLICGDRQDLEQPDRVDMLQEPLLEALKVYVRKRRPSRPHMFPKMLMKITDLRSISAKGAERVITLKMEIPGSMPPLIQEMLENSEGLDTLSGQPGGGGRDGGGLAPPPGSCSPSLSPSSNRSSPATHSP
How it was run: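 Transient MRTU transfection of HepG2; 24 h compound treatment; TriZol RNA, oligo(dT) RT, PCR, FAM labelling, capillary electrophoresis. Bidirectional fit vs DMSO. Endogenous TF activity at DR5 RARE.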

[10] = target: Transcription factor E2F1 (Homo sapiens) (UniProt Q01094); assay: ATG_E2F_CIS: Attagene CIS-FACTORIAL HepG2 Assay for human E2F Transcription Factor 1 (AID 2282935); details: HepG2 Attagene cis-reporter, E2F reporter RNA transcripts; actives raise or lower the signal
Chain of Transcription factor E2F1 (Homo sapiens) (Q01094 whole entry, looked up): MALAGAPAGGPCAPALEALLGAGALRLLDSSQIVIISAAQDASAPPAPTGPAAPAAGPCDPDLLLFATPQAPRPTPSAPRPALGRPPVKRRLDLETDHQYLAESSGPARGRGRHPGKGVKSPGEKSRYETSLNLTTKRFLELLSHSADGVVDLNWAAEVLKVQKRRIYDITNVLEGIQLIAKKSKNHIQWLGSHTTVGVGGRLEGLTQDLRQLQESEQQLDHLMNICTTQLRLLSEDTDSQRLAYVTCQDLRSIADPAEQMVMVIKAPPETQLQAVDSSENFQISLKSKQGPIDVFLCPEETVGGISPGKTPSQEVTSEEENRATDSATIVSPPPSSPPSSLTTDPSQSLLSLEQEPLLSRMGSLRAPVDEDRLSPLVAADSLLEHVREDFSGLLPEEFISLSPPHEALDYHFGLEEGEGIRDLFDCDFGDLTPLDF
How it was run: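 Fluorescent RT-PCR products, digested with HpaI for 2 h at 37 C, are separated by capillary electrophoresis. Source RNA comes from transfected HepG2 cultures treated for 24 h.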

[11] = ATG_E_Box_CIS: Attagene CIS-FACTORIAL HepG2 Assay for human Enhancer Box (E-box) (AID 2282936); details: HepG2 E-box cis-reporter transcription, actives raise or lower the signal
How it was run: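 Fluorescent reporter fragments separated by capillary electrophoresis gave the signal; mRNA came from HepG2 cells transfected with cis-element reporters and treated 24 h. Curves fitted bidirectionally relative to DMSO controls.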

[12] = ATG_EGR_CIS: Attagene CIS-FACTORIAL HepG2 Assay for human Early Growth Response 1 (EGR1) (AID 2282938); details: HepG2 Attagene CIS-FACTORIAL EGR reporter mRNA; actives raise or lower the signal
How it was run: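 Cell-based multiplex transcription assay: HepG2 carrying transfected cis-element reporter units, 24 h chemical treatment. Fluorescence from capillary electrophoresis of RT-PCR products gives mRNA levels; fitting is bidirectional relative to DMSO.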

[13] = ATG_M_19_CIS: Attagene CIS-FACTORIAL HepG2 Assay for M19 Transcription Factor (Internal Marker) (AID 2282939); details: HepG2 Attagene CIS-FACTORIAL M19 internal marker reporter; actives raise or lower the signal
How it was run: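 Background-control endpoint from a multiplexed HepG2 reporter panel. Cells carrying cis-regulated reporter constructs are treated 24 h, then reporter transcripts are amplified, fluorescently labelled and sized by capillary electrophoresis. DMSO defines baseline.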

[14] = ATG_ERE_CIS: Attagene CIS-FACTORIAL HepG2 Assay for Estrogen Response Element (ERE) (AID 2282940); details: HepG2 ERE cis-reporter, Attagene RNA transcript; actives raise or lower the signal
How it was run: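 Cells used were human hepatoma HepG2, transfected with multiple reporter transcription units under cis-regulatory promoters. Reporter mRNA, read 24 h post-dosing via fluorescent RT-PCR products on capillary electrophoresis, was fitted bidirectionally relative to DMSO.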

[15] = ATG_Ets_CIS: Attagene CIS-FACTORIAL HepG2 Assay for human Erythroblast Transformation Specific (ETS) (AID 2282941); details: HepG2 ETS cis-reporter transcription, actives raise or lower the signal
How it was run: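 Multiplexed reporter transcript profiling: HepG2, 24 h treatment, total RNA to cDNA, PCR, 6-FAM labelling, HpaI cut, capillary electrophoresis. Gain- or loss-of-signal fitted against DMSO.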

[16] = target: Hepatocyte nuclear factor 3-beta (Homo sapiens) (UniProt Q9Y261); assay: ATG_FoxA2_CIS: Attagene CIS-FACTORIAL HepG2 Assay for human Forkhead box A2 (FOXA2) (AID 2282942); details: HepG2 cis-reporter transcription factor activity, 24 h; actives raise or lower the signal
Chain of Hepatocyte nuclear factor 3-beta (Homo sapiens) (Q9Y261 whole entry, looked up): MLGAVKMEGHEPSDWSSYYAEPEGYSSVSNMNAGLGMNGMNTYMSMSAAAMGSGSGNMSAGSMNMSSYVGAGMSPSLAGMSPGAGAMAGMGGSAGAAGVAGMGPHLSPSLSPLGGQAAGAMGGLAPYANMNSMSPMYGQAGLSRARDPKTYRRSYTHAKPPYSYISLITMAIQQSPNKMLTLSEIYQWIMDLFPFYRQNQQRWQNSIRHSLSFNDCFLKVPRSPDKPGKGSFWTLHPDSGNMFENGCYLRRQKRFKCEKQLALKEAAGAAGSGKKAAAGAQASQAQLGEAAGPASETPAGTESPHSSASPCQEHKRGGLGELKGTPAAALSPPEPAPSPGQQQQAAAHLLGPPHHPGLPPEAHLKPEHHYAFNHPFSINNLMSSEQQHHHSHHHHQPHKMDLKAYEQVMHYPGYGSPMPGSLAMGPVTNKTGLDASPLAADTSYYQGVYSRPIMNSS
How it was run: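 In transiently transfected human HepG2 cells, promoter-driven reporter mRNA levels after 24 h chemical exposure are determined via RT-PCR with capillary electrophoresis. DMSO serves as baseline for bidirectional fitting.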

[17] = ATG_FoxO_CIS: Attagene CIS-FACTORIAL HepG2 Assay for human Forkhead box O (FoxO) (AID 2282943); details: HepG2 Attagene cis-reporter, FoxO element, mRNA; actives raise or lower the signal
How it was run: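 HepG2, transient MRTU transfection (cis element, endogenous TFs). Dose 24 h. TriZol RNA → oligo(dT) RT → PCR → 6-FAM primer extension → HpaI cut → CE. Gain/loss vs DMSO.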

[18] = ATG_GATA_CIS: Attagene CIS-FACTORIAL HepG2 Assay for human GATA Binding Protein (AID 2282944); details: HepG2 GATA cis-element reporter, Attagene multiplex mRNA; actives raise or lower the signal
How it was run: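 Endogenous transcription factor activity was captured through cis-promoter-driven reporters in transfected HepG2 cells. After 24 h exposure, reporter transcripts were quantified by RT-PCR with fluorescent capillary electrophoresis, and responses fitted both directions against DMSO.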

[19] = ATG_M_61_CIS: Attagene CIS-FACTORIAL HepG2 Assay for M61 Transcription Factor (Internal Marker) (AID 2282937); details: HepG2 Attagene CIS-FACTORIAL M61 internal marker reporter; actives raise or lower the signal
How it was run: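 Fluorescence from labelled cDNA fragments, separated by capillary electrophoresis, quantifies reporter induction. HepG2 cells bearing transiently transfected cis-promoter MRTUs were incubated with test chemical for 24 h; DMSO defined baseline for gain/loss fitting.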

[20] = ATG_AP_1_CIS: Attagene CIS-FACTORIAL HepG2 Assay for human Activator Protein 1 (AP-1) (AID 2282931); details: HepG2 Attagene cis-factorial AP-1 reporter mRNA; actives raise or lower the signal
How it was run: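 Bidirectional concentration-response fitting against DMSO controls. Underlying signal: reporter mRNA from cis-promoter constructs in transiently transfected HepG2, measured after 24 h by RT-PCR and capillary electrophoresis.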

Measured: AC50

CC1(C)CC(O)CC(C)(C)N1[O]
active: [4] 26.2 µM
not listed: [19] | [20]
inactive: all other assays above

CCN(CC)c1cccc(C)c1
not listed: [20]
inactive: all other assays above

CCCCCCOc1ccc(N)cc1
active: [4] 155 µM | [5] 159 µM
not listed: [6]
inactive: all other assays above

Fc1ccc(Br)cc1
active: [14] 21.1 µM
not listed: [6] | [17] | [19]
inactive: all other assays above

O=S(=O)(O)c1ccc(Nc2nc(Nc3ccc(C=Cc4ccc(Nc5nc(Nc6ccc(S(=O)(=O)O)cc6)nc(N(CCO)CCO)n5)cc4S(=O)(=O)O)c(S(=O)(=O)O)c3)nc(N(CCO)CCO)n2)cc1
not listed: [5] | [20]
inactive: all other assays above

CC1(C)CCC[C@]2(C)[C@H]3CC(=O)O[C@]3(C)CC[C@@H]12
not listed: [5] | [15]
inactive: all other assays above

CCOC(=O)c1ccccc1C
not listed: [5] | [7] | [15] | [19] | [20]
inactive: all other assays above

CC(C)=CCCC(C)=CC#N
active: [14] 172 µM
not listed: [5] | [12] | [15]
inactive: all other assays above
